# Screens: PubChem, several laboratories
# In the library only some 3.3% were active in any assay of this set; here they are far more common.
# 697 NFkB inh = inhibitors of the PMA/ionomycin-induced NF-kB reporter in 697 B cells. 697 B-cell NF-kB luciferase reporter, 16 h. inhibition, % at 4 µM. 0.33% of 330,000 active. AID 435022; in the data active = inhibition above about 35%
# SMARCA2 activ = SMARCA2 function activation, primary screen; MG213 cells, MMTV-luciferase reporter, dexamethasone, overnight; activation, % at 9.1 µM; 1% of 370,000 active; AID 652017; in the data active = activation above about 7.8%
# Jurkat NFkB inh = lowers PMA/ionomycin-induced NF-kB signal in Jurkat cells | 0.53% of 330,000 active | inhibition, % at 4 µM | PMA/ionomycin-induced NF-kB luciferase reporter, luminescence; in the data active = inhibition above about 50%
# Gli-Sufu antag = antagonists of Gli-Sufu signaling; AID 588413; inhibition, % at 5 µM; Sufu-KO-LIGHT fibroblasts, Gli luciferase reporter luminescence; 0.74% of 340,000 active;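 active = inhibition above about 55%, limit read from the data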
# esBAF inh = SWI/SNF esBAF complex inhibition; mouse ES cells, Bmi1-luciferase knock-in reporter, 24 h; 100% = twice the neutral-well signal; reporter increase, % at 12.5 µM; 2% of 350,000 active; in the data active = activation above about 40%;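 note: a rise in the Bmi1 reporter signal indicates esBAF inhibition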
# Jurkat NFkB conf = inhibitors of the PMA/ionomycin-induced NF-kB reporter in Jurkat cells, retest | shares compounds with Jurkat NFkB inh | Jurkat NF-kB luciferase, 16 h | inhibition, % at 4 µM | 27% of 2,700 active | AID 435020;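 active = inhibition reaching about 45% at 4 µM in either replicate, limit read from the data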
# 697 NFkB conf = lowers PMA/ionomycin-induced NF-kB signal in 697 B cells. shares compounds with 697 NFkB inh. 697 B-cell NF-kB luciferase, 16 h. inhibition, % at 4 µM. 35% of 2,000 active. AID 449746; in the data active = inhibition mostly above about 28%, no sharp cut-off; inactive = mostly below about 22%
# Gli-Sufu confirm = confirmation of Gli-SUFU pathway antagonists. Sufu-KO-LIGHT cells, Gli luciferase reporter, luminescence. 40% of 2,500 active. shares compounds with Gli-Sufu antag. inhibition, % at 5 µM;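 active = mean inhibition at 5 µM reaching about 45%, limit read from the data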
# Gli cytotox = counter-screen for Gli-SUFU antagonists: cytotoxicity. cytotoxicity, % at 5 µM. 32% of 2,500 active. shares compounds with Gli-Sufu antag. Sufu-KO-LIGHT cells cytotoxicity, ATP luminescence. AID 651994;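 active = mean cytotoxicity at 5 µM above about 25%, limit read from the data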;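 note: cells exposed to compound overnight for roughly 16 to 18 hours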
# Wnt3a cs = Wnt3a reporter inhibition counter-screen; shares compounds with Gli-Sufu antag; Wnt-LIGHT cells, Wnt3a-driven luciferase reporter, luminescence; inhibition, % at 6.25 µM; 20% of 2,500 active;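 active = mean inhibition above about 25%, limit read from the data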
# SMARCA2 act conf = confirmation of SMARCA2 (BRM) function activators; shares compounds with SMARCA2 activ; MG213 cells, MMTV-luciferase with dexamethasone, luminescence, overnight; MG213 cells expressing E1A, Rb sequestered; DMSO wells 0%, reference activator 100%; activation, % at 9.1 µM; 30% of 3,500 active; AID 652260;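 active = activation above its plate's cutoff, the mean activation of tested wells plus 3 SD, cut at about 7.9% in these data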
# VP16 Luc act = activates GAL4-VP16 luciferase, flagging SMARCA2 activator hits. activation, % at 9.1 µM. shares compounds with SMARCA2 activ. 41% of 3,500 active. HEK293 GAL4-VP16 pG5luc reporter, luciferase luminescence; scaled: DMSO wells 0%, SAHA wells 100%. AID 686939;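 active = activation above the solvent-only control well mean plus 3 SD, averaged across control plates, cut at about 5.2% in these data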
# A number is an active result; . = inactive; / = not tested or not shown.
SMILES,697 NFkB inh,SMARCA2 activ,Jurkat NFkB inh,Gli-Sufu antag,esBAF inh,Jurkat NFkB conf,Gli-Sufu confirm,Gli cytotox,Wnt3a cs,others
CCn1c(/C=C/Nc2ccccc2)[n+](CC)c2cc(Cl)c(Cl)cc21,.,.,70,66,/,.,61,.,.,
C[C@@H]1CN([C@H](C)CO)C(=O)c2cccc(NS(=O)(=O)c3ccc(Cl)cc3)c2O[C@@H]1CN(C)Cc1ccc(-c2ccccc2)cc1,/,/,/,/,.,/,/,/,/,
CCN(CC)S(=O)(=O)c1ccc(N/N=C/c2ccc(O)cc2O)nc1,.,.,51,58,/,.,70,26,79,
CCOc1cc(S(=O)(=O)NCc2ccncc2)ccc1Cl,58,.,65,78,/,68,79,42,.,697 NFkB conf=98
N=c1c2c(n(Cc3ccc(Br)cc3)c3c1CCC3)CCCC2,52,.,53,88,/,.,89,38,54,697 NFkB conf=32
C/C(CC(=O)NCc1ccccc1)=N\NC(=O)c1cnccn1,.,.,.,.,/,/,.,.,.,
CCOC(=O)CSc1nc2cc3c(cc2cc1C#N)OCO3,.,.,.,.,/,.,/,/,/,
O=C(O)Cn1c(SCc2ccccc2)nc2ccccc21,.,.,.,.,.,/,/,/,/,
CC(C)NC(=O)N1C[C@H]2[C@@H](c3ccccc31)[C@@H](CO)N2C(=O)NC(C)C,/,/,/,/,.,/,/,/,/,
O=C(Cc1ccc(N2CCNC2=O)cc1)N1CCCC(Nc2cccc(F)c2)C1 (stereo not given),.,.,59,.,.,.,.,41,.,
CC(C)(C)c1ccc(/C=C/C(=O)NC2=NCCS2)cc1,.,.,.,.,.,.,/,/,/,
CC(C)n1c(CN(C)Cc2ccccc2)nc2c1c(=O)n(C)c(=O)n2C,.,.,57,70,/,53,78,.,48,
CN(C)CCCNS(=O)(=O)c1ccc(N2CCN(Cc3ccc4c(c3)OCO4)CC2)c([N+](=O)[O-])c1,.,.,62,.,.,.,.,.,.,
Cc1ccn2cc(CCNC(=O)COc3ccccc3)nc2c1,.,.,.,.,.,/,/,/,/,697 NFkB conf=.
CN(C)c1ccc(-c2nc3cc(N)ccc3o2)cc1,.,.,.,.,.,/,/,/,/,697 NFkB conf=.
Oc1cccc2ccc(/C=C/c3cccs3)nc12,.,13,.,.,.,.,/,/,/,SMARCA2 act conf=.;VP16 Luc act=23
COc1ccc(N2C(=S)N(C(=O)c3ccccc3)C(=Nc3ccccc3)C2=Nc2ccccc2)cc1,.,11,.,.,.,.,/,/,/,SMARCA2 act conf=.;VP16 Luc act=.
CC(C)(C)c1nnc(N/N=C/c2ccccc2O)n(N)c1=O,.,.,56,61,/,73,71,51,55,
COC(=O)c1ccccc1-c1c2ccc(=N)cc-2oc2cc(N)ccc12,.,.,.,.,.,/,/,/,/,697 NFkB conf=.
NC(=O)c1cccnc1Nc1cccc(F)c1,.,.,.,.,/,/,/,/,/,
COc1ccc(C(C(=O)NC2CCCCC2)N(C(=O)CCl)c2ccc(OC)cc2)cc1 (stereo not given),98,/,93,84,/,.,.,.,.,697 NFkB conf=80
c1ccc(-c2ccc(-c3nc(-c4ccncc4)no3)cc2)cc1,.,.,.,.,.,/,/,/,/,697 NFkB conf=.
N=c1ccn(CC(=O)c2ccc(-c3ccccc3)cc2)cc1,.,.,58,82,/,.,84,.,30,
CCCN(CCC)CCN1C(=O)C2C(C(=O)Nc3ccc(C)cc3)C3C=CC2(O3)C1C(=O)NC1CCCCC1 (stereo not given),.,.,.,.,.,/,/,/,/,
CCOc1ccc2nc(C)cc(Nc3cccc([N+](=O)[O-])c3)c2c1,.,14.3,76.9,.,/,.,/,/,/,SMARCA2 act conf=32.4;VP16 Luc act=.
SMILES,697 NFkB inh,SMARCA2 activ,Jurkat NFkB inh,Gli-Sufu antag,esBAF inh,Jurkat NFkB conf,Gli-Sufu confirm,Gli cytotox,Wnt3a cs,others
Cc1cccnc1NC(=S)NC(=O)c1cccs1,.,.,.,.,.,.,/,/,/,
CCOc1ccc(S(=O)(=O)NCc2ccncc2)cc1,100,.,72,82,.,70,79,37,47,697 NFkB conf=93
Cc1ccc(N/N=C(\C#N)C(=N)N2CCCCCC2)cc1,.,8.3,.,.,/,.,/,/,/,SMARCA2 act conf=11.6;VP16 Luc act=13.6
O=C(NCCC1CCCCN1S(=O)(=O)c1cccs1)C(=O)Nc1ccccc1 (stereo not given),.,.,.,.,.,/,/,/,/,
Cc1cc(C)n(-c2nnc(C)n2/N=C/c2ccco2)n1,.,.,.,.,.,/,.,.,.,
CCOC(=O)C(C)Oc1cccc2c(=O)n(CC(=O)NCc3ccccc3)ccc12 (stereo not given),.,.,72,58,.,57,48,55,.,
Cc1ccc(C(=O)c2cc([N+](=O)[O-])ccc2N2CCCCC2)c(C)c1,.,.,66,59,/,55,53,60,.,
Cc1ccccc1NC(=O)C1CCCN(C(=O)Nc2ccc(F)cc2)C1 (stereo not given),.,.,.,.,.,/,/,/,/,
O=C(NNc1ccnc2cc(Cl)ccc12)C1CCCCC1,.,.,69,77,/,64,76,35,34,
COc1ccc(C(C(=O)NC2CCCCC2)N(C(=O)CCl)c2ccc(C)cc2)cc1 (stereo not given),95,.,95,86,/,.,.,29,.,697 NFkB conf=.
Cc1cc(N2CCCCC2)nc(NCc2ccccc2)n1,.,.,68,.,/,.,.,.,.,
O=C1c2cccc3cc([N+](=O)[O-])cc(c23)C(=O)N1CCN1CCCC1,.,64.2,86.5,74.8,.,57.1,/,/,/,SMARCA2 act conf=.;VP16 Luc act=6.5
O=C(CCN1CCCCC1)N[C@H]1CC[C@H](CCn2cc(-c3ccccc3)nn2)O[C@@H]1CO,/,/,/,/,.,/,/,/,/,
